In PubChem BioAssay (NCATS):
Values without a mark were called inactive. Inconclusive results are not listed. Entries that show only a call come without a potency. Activity calls are given as the source filed them. Unless noted, the call rests on the fitted dose curve; in most records, active means well fitted curve in the direction sought with a large enough effect; inconclusive means small, poorly fitted or top-dose-only effect, or another doubt; inactive means no such curve, though single readings can be large; an effect the other way counts as inactive or inconclusive.

What was measured:
[1] = Cell Viability - BJ (AID 421; calls by dose curve;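 further: potency means the concentration at half of the fitted maximal effect; cells exposed to compound for 40 hours at 37 °C before readout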); settings: BJ fibroblast viability, qHTS
Outline: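 Normal human BJ foreskin fibroblasts, 1500/well in complete medium, treated 40 hr at 37 °C. Cellular ATP by CellTiter-Glo luminescence; normalized to DMSO and 100 uM tamoxifen, AC50 from Hill fit.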

[2] = Cell Viability - Jurkat (AID 426;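 active means dose-dependent loss of cell ATP signal giving a full or clear fitted curve, ranked by lower potency value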; further: potency means the concentration at half of the fitted maximal effect); settings: qHTS
Outline: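 Jurkat (clone E6-1, human T-cell leukemia) cells, 5000/well in complete medium, were exposed to compound for 40 hr at 37 °C. Viability was read as intracellular ATP by CellTiter-Glo luminescence; AC50 came from Hill fits of concentration-response data.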

[3] = Cell Viability - Hek293 (AID 427;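 active means compounds whose dose-response curve shows a full or clear partial loss of cell viability, called from curve shape rather than a numeric limit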;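 further: potency means the concentration at half of the fitted maximal effect; cells exposed to compound for 40 hours at 37 °C before reading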); settings: qHTS
Outline: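 HEK293 cells in complete medium were exposed to compound for 40 hr at 37 °C, then cellular ATP was read by CellTiter-Glo luminescence. Data were normalized to DMSO (basal) and 100 uM tamoxifen (100% inhibition), and AC50 came from Hill fits.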

[4] = Cell Viability - HepG2 (AID 433; calls by dose curve;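 further: potency means the concentration at half of the fitted maximal effect; potency for ATP loss meaning cytotoxicity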); settings: qHTS
Outline: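 ATP luminescence (CellTiter-Glo) after 40 h compound exposure, 37 °C, HepG2, 1500 cells/well, complete medium. Normalized: DMSO = basal, 100 uM tamoxifen = 100% inhibition. AC50 via standard Hill equation.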

[5] = Cell Viability - MRC5 (AID 434; calls by dose curve;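 further: potency means the concentration at half of the fitted maximal effect; potency reflects cytotoxicity seen as loss of intracellular ATP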); settings: MRC5 lung fibroblast viability, qHTS
Outline: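 MRC5 normal human lung fibroblasts, 1500 cells/well, exposed to compound for 40 hr at 37 C. Cellular ATP was read by CellTiter-Glo luminescence; data normalized to DMSO and 100 uM tamoxifen, with AC50 from Hill fits.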

[6] = Cell Viability - SK-N-SH (AID 435; calls by dose curve; further: potency means the concentration at half of the fitted maximal effect); settings: SK-N-SH neuroblastoma cell viability qHTS
Outline: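 CellTiter-Glo ATP luminescence, 20 min RT read; cells pre-plated 5 hr, compound 40 hr at 37 °C, 1500 cells/well, complete medium. Normalized DMSO = 0, 100 uM tamoxifen = 100% inhibition; Hill-fit AC50.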

[7] = Cell Viability - N2a (AID 540); settings: N2a mouse neuroblastoma cell viability; series mostly up to 92.2 µM; further: nearly all actives have a fitted effect of over 45% in size
Outline: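 Mouse neuroblastoma N2a cells (1500/well) were preincubated 5 hr at 37 °C, then exposed to compounds for 40 hr at 37 °C in complete medium. Viability was read as intracellular ATP by CellTiter-Glo luminescence; AC50 from Hill fits.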

[8] = Cell Viability - NIH 3T3 (AID 541); settings: NIH 3T3 cell viability, qHTS; series mostly up to 92.2 µM; further: nearly all actives have a fitted effect of over 25% in size
Outline: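 NIH 3T3 mouse embryo fibroblasts (1000 cells/well) were plated in complete medium and treated with compound for 40 hr at 37 °C. Viability was read as intracellular ATP by CellTiter-Glo luminescence; AC50 values came from Hill-equation fits of concentration-response data.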

[9] = Cell Viability - HUV-EC-C (AID 542); settings: HUV-EC-C endothelial cell viability, qHTS; series mostly up to 92.2 µM; further: nearly all actives have a fitted effect of over 35% in size
Outline: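 HUV-EC-C normal human vascular endothelial cells, 1000 cells/well, pre-incubated 5 hr at 37 °C, then exposed to compounds for 40 hr at 37 °C in complete medium. Viability measured as intracellular ATP by CellTiter-Glo luminescence; AC50 from Hill fits.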

[10] = Cell Viability - H-4-II-E (AID 543); settings: H-4-II-E rat hepatoma viability; series mostly up to 92.2 µM; further: nearly all actives have a fitted effect of over 35% in size
Outline: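 Rat hepatoma H-4-II-E cells (1500/well) were plated, incubated 5 hr at 37 °C, then exposed to compounds for 40 hr at 37 °C. Cellular ATP was read by CellTiter-Glo luminescence; AC50 came from Hill-equation fits of concentration-response data.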

[11] = biological target: Cytochrome P450 2D6 (Homo sapiens) (UniProt P10635); assay: qHTS Assay for Inhibitors and Substrates of Cytochrome P450 2D6 (AID 891); settings: recombinant CYP2D6, luciferin-ME EGE luminescence; series mostly up to 57.1 µM; further: potency means the concentration at half of the fitted maximal effect; nearly all actives have a fitted effect of over 60% in size
Outline: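 Human CYP2D6 (5 nM) with 30 uM Luciferin-ME EGE (at Km) in 100 mM KPO4, compound preincubated 10 min, then NADPH regeneration system for 60 min at room temperature. Luciferin read by luminescence; normalized to 1.43 uM quinidine.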

[12] = Cell Viability qHTS for small molecule stabilizers of the endoplasmic reticulum resident proteome (AID 1508629); settings: cell viability counter-screen, 100 nM thapsigargin for final 4 h;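 further: human SH-SY5Y neuroblastoma cells carrying the GLuc-SERCaMP reporter; compound exposure about 46 h in total before the viability read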
[13] = biological target: Cytochrome P450 2C19 (Homo sapiens) (UniProt P33261); assay: qHTS Assay for Inhibitors and Substrates of Cytochrome P450 2C19 (AID 899); settings: recombinant CYP2C19, luciferin-H EGE luminescence; series mostly up to 57.1 µM; further: potency means the concentration at half of the fitted maximal effect; nearly all actives have a fitted effect of over 60% in size
Outline: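 Luminescent read-out of luciferin formed from Luciferin-H EGE (10uM, equal to KM). Enzyme 5nM in 50mM KPO4; compound added, 10 min at 37C, then NADPH regenerating system for 60 min at 37C. Full inhibition defined by 57uM ketoconazole.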

[14] = Confirmation and Secondary Assay for Modulators of Hemoglobin Beta Chain Splicing at IVS2 705 locus (AID 930); settings: HeLa EGFP-705 splicing reporter, GFP fluorescence, 48 h; series mostly up to 38.3 µM;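 further: HeLa cells stably expressing the EGFP-705 splicing reporter; GFP fluorescence per well restored by corrected splicing of the IVS2-705 intron in EGFP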
Outline: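 HeLa EGFP-705 reporter; 500 cells/well, o/n 37C 5% CO2; cpd 2 d; 488 ex/500-520 em laser scan; total peak GFP intensity/well. Ref: 500 nM […] antisense PNA.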

[15] = Primary qHTS for small molecule stabilizers of the endoplasmic reticulum resident proteome: Secreted ER Calcium Modulated Protein (SERCaMP) assay (AID 1508630); settings: SH-SY5Y GLuc-SERCaMP (Gaussia luciferase released on ER calcium loss) secretion, thapsigargin, luminescence; series mostly up to 38.4 µM
Outline: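 GLuc-SERCaMP-expressing SH-SY5Y cells, pretreated 16 h with compound, are challenged with thapsigargin to empty ER calcium stores; after 4 h, coelenterazine is added directly to the medium and luminescence is imaged.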

[16] = biological target: Rap guanine nucleotide exchange factor 3 (Homo sapiens) (UniProt O95398); assay: Confirmatory qHTS for agonist of cAMP-regulated guanine nucleotide exchange factor 3 (EPAC1) (AID 1645881); settings: EPAC1 Rap1B BODIPY-GDP exchange fluorescence, 100% = cAMP control response; series mostly up to 154 µM;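 further: EPAC1 catalysed release of BODIPY-GDP from Rap1B seen as fluorescence loss; nearly all actives have a fitted effect of over 75% in size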
[17] = biological target: Rap guanine nucleotide exchange factor 4 (Homo sapiens) (UniProt Q8WZA2); assay: Confirmatory qHTS for agonist of cAMP-regulated guanine nucleotide exchange factor 4 (EPAC2) (AID 1645884); settings: EPAC2 GEF activity, Rap1B-BODIPY-GDP fluorescence, percent relative to cAMP agonist control; series mostly up to 154 µM;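 further: nucleotide exchange releases bodipy-GDP from Rap1 and this lowers its fluorescence; nearly all actives have a fitted effect of over 65% in size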
[18] = biological target: Cytochrome P450 2C9 (Homo sapiens) (UniProt P11712); assay: qHTS Assay for Inhibitors and Substrates of Cytochrome P450 2C9 (AID 883); settings: recombinant CYP2C9, luciferin-H luminescence, 60 min; series mostly up to 57.1 µM; further: potency means the concentration at half of the fitted maximal effect; nearly all actives have a fitted effect of over 60% in size
Outline: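 10nM CYP2C9 + 100uM Luciferin-H (=KM), 25mM KPO4; cpd 10 min 37C; NADPH regen, 60 min 37C; stop/detect with P450 Glo-Buffer 20 min; luminescence. Norm. to 57uM sulphaphenazole as full inhibition.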

Sequence of Cytochrome P450 2D6 (Homo sapiens) (P10635 whole entry, looked up): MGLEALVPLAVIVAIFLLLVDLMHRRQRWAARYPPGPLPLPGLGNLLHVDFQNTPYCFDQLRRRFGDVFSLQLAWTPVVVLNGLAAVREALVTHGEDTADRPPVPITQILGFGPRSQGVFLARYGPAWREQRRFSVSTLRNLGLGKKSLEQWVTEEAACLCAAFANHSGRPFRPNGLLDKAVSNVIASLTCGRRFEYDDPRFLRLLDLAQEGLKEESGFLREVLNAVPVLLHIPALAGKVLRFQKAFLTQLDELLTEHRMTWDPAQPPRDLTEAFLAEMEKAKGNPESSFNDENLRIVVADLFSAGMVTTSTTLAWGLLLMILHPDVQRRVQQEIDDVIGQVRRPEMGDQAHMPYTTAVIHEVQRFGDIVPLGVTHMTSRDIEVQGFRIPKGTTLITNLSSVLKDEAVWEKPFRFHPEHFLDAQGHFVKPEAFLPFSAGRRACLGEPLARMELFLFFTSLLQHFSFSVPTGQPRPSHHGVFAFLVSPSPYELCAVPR
Sequence of Cytochrome P450 2C19 (Homo sapiens) (P33261 whole entry, looked up): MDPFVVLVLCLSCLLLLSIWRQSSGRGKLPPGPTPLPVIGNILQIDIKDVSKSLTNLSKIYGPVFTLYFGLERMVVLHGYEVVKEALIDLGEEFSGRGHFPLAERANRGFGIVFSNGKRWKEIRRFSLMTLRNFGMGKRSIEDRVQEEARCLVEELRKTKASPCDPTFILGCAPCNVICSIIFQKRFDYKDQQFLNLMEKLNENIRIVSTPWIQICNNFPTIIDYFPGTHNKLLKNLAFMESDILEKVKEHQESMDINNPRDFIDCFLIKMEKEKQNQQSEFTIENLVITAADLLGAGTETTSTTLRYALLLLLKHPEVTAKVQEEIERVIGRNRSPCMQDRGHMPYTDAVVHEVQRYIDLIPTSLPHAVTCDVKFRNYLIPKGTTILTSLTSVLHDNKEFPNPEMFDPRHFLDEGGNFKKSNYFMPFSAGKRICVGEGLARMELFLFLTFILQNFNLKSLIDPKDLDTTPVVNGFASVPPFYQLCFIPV
Sequence of Cytochrome P450 2C9 (Homo sapiens) (P11712 whole entry, looked up): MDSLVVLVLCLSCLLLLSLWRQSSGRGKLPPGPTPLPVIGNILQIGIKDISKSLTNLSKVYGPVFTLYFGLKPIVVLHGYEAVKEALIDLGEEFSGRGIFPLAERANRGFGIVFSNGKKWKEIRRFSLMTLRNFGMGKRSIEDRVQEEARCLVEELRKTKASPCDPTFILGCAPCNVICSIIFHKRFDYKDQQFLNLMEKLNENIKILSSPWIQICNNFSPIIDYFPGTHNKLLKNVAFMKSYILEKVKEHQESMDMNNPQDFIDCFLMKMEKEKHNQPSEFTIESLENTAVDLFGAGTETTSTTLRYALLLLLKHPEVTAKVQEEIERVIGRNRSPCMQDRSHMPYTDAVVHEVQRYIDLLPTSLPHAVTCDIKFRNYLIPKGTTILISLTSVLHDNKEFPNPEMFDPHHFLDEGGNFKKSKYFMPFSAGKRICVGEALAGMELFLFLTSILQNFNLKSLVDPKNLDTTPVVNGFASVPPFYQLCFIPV
Sequence of Rap guanine nucleotide exchange factor 4 (Homo sapiens) (Q8WZA2 whole entry, looked up): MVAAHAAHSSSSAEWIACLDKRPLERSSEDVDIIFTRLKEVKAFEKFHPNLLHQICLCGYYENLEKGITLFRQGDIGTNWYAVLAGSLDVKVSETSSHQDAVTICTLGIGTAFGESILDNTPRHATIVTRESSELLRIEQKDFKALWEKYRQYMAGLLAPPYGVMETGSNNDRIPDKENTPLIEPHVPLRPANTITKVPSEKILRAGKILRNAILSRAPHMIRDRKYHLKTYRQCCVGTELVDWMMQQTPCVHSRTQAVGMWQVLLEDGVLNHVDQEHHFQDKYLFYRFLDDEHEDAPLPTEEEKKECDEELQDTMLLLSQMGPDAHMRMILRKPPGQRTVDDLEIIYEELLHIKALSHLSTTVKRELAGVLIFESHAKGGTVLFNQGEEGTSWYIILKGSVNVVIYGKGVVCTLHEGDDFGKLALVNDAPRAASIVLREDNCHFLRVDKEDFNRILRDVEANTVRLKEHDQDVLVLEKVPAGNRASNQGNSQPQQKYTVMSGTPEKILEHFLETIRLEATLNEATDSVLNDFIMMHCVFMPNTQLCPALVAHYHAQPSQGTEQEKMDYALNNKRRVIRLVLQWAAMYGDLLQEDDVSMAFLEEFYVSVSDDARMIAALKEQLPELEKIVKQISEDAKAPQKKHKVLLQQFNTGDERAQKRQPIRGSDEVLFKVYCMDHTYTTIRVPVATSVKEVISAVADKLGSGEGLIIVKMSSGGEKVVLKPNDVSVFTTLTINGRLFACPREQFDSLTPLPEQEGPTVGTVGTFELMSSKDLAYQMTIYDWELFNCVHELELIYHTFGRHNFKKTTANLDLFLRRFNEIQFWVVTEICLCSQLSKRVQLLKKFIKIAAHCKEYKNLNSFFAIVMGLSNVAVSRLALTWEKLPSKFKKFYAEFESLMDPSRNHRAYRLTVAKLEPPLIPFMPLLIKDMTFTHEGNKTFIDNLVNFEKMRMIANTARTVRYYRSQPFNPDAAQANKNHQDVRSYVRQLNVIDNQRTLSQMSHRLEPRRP
Sequence of Rap guanine nucleotide exchange factor 3 (Homo sapiens) (O95398 whole entry, looked up): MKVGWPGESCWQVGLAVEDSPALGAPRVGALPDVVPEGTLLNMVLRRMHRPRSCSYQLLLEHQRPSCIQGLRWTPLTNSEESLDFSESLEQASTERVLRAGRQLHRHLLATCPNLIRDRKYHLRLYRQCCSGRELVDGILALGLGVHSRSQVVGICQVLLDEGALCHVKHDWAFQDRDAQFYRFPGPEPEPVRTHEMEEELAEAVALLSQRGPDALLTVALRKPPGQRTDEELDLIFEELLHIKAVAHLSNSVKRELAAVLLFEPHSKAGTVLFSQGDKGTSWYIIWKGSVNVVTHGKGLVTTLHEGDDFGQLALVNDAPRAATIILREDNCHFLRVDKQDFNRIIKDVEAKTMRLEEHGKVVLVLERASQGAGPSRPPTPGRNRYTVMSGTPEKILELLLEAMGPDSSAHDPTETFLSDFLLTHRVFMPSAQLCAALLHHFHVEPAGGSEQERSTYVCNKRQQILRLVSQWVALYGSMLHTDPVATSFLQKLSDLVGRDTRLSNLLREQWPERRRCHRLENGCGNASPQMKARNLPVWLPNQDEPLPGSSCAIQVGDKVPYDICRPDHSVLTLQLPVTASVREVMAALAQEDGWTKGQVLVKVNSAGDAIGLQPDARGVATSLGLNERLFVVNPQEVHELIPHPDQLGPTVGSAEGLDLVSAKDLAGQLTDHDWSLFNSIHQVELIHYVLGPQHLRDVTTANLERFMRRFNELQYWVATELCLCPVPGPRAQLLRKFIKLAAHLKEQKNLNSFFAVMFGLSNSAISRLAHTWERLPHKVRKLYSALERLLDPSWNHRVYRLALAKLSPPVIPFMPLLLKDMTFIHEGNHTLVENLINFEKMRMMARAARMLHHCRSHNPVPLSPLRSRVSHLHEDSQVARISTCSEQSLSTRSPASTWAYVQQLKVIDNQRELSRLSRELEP

Structure (SMILES): CC(C)(c1cc(Br)c(O)c(Br)c1)c1cc(Br)c(O)c(Br)c1
- Potency [1]: > 92 µM
- Potency [2]: > 92 µM
- Potency [3]: > 92 µM
- Potency [4]: > 92 µM
- Potency [5]: > 92 µM
- Potency [6]: > 92 µM
- outcome [7]: inactive
- outcome [8]: inactive
- outcome [9]: inactive
- outcome [10]: inactive

Structure (SMILES): CCNc1ncc2nc(CCc3ccccc3)c(=O)n(CCOC)c2n1
- Potency [11]: 0.398 µM (active)

Structure (SMILES): O=C(c1cc(C(F)(F)F)cc(C(F)(F)F)c1)N1CCC2(CC1)CN(c1ccccn1)C2
- max response [12]: -18%

Structure (SMILES): O=S(=O)(c1ccccc1)N1CCC[C@@]2(CCN(c3ccncc3)C2)C1
- Potency [13]: 0.398 µM (active)

Structure (SMILES): COc1ccccc1-c1ccc2ncnc(N3CCN(C)CC3)c2c1
- outcome [14]: inactive

Structure (SMILES): COc1ccccc1CNc1ncnc2ccc(-c3ccccc3CN(C)C)cc12
- Potency [11]: 2.51 µM (active)
- outcome [14]: inactive

Structure (SMILES): O=C(O)c1ccc(-c2ccc3cc(C45CC6CC(CC(C6)C4)C5)c(O)cc3c2)cc1
- Potency [15]: inactive

Structure (SMILES): COCCn1c(=O)c(CCc2ccccc2)nc2cnc(N3CCN(C)CC3)nc21
- max response [12]: 0.276%

Structure (SMILES): Cc1ccccc1-c1nc(NC2CCNCC2)c2ccccc2n1
- outcome [14]: inactive

Structure (SMILES): FC(F)(F)c1ccccc1-c1nc(N2CCNCC2)c2ccccc2n1
- outcome [14]: inactive

Structure (SMILES): N#Cc1cccc(-c2nc(N3CCNCC3)c3ccccc3n2)c1
- outcome [14]: inactive

Structure (SMILES): Cc1ccc(P(=O)(CSC(=N)N)c2ccc(C)cc2)cc1
- outcome [16]: inactive
- activation [17]: -5.01% [at 17.1 µM]

Structure (SMILES): C[C@@H](C1[C@@H](O)CC2C3C=CC4C[C@@H](O)CC[C@]4(C)[C@H]3CC[C@@]21C)[C@@H]1CCCCN1 (some centres not stated)
- Potency [15]: inactive

Structure (SMILES): C[C@@H]1CC[C@H]2[C@H](C)[C@H]3CC[C@H]4C5[C@@H](O)CC6=CC(=O)CC[C@]6(C)[C@H]5C[C@H]4C3C(=O)N2C1 (some centres not stated)
- Potency [15]: inactive

Structure (SMILES): CN(C)c1ccc(-c2nccc(NCCN3CCOCC3)n2)cc1
- outcome [14]: inactive
- max response [12]: 10.1%

Structure (SMILES): C[C@H]1CC[C@@H]2N(C1)C[C@H]1[C@@H]3C[C@H]4[C@@H](C/C(=N\O)[C@H]5C[C@@H](O)CC[C@@]54C)[C@@H]3CC[C@H]1[C@]2(C)O
- Potency [15]: inactive

Structure (SMILES): CN1CCN(c2ncnc3ccc(-c4ccccc4C#N)cc23)CC1
- outcome [14]: inactive

Structure (SMILES): O=C1CC(c2ccc(O[C@@H]3OC(CO)[C@@H](O)C(O)C3O)cc2)Oc2cc(O)ccc21 (some centres not stated)
- Potency [15]: inactive

Structure (SMILES): CN(C)c1ncc2ncc(=O)n(CCc3ccccc3)c2n1
- Potency [18]: 6.31 µM (active)
- Potency [13]: 2 µM (active)

Structure (SMILES): Oc1cc2c(cc1O)[C@@H]1c3ccc(O)c(O)c3OC[C@]1(O)C2
- Potency [15]: inactive

Structure (SMILES): COc1ccc(-c2nc3cnc(N4CCNCC4)nc3n(CCc3ccccc3)c2=O)cc1
- Potency [18]: 3.98 µM (active)

Structure (SMILES): c1ccc2c(N3CCNCC3)nc(-c3ccc4c(c3)OCO4)nc2c1
- Potency [11]: 3.16 µM (active)
- outcome [14]: inactive

Structure (SMILES): COc1ccc(/C(=C\C(=O)O)c2nccc3cc(OC)c(OC)cc23)cc1OC
- Potency [15]: inactive
